Measured values taken from PubChem BioAssay AID1159580 (chemical genetic matrix, 2015).
Among all 5,500 compounds or so, about 2,000 (36%) were called active. Another 18% or so got no clear call; they are omitted. No stated cut-off is given here; in the data, active means normalized growth mostly below about 0.91 (no sharp cut-off); inconclusive means no clear call, values can overlap the other calls; inactive means mostly above about 0.92. Some of the results follow.

Experiment: chemical genetic growth profiling, strain panel (AID 1159580);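 further: tested at 20 µM; growth read once vehicle control cultures reached saturation at 30 °C; 1 = growth at the plate median or of vehicle wells; lower values mean less growth of the strain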
Conditions: growth OD

Measured: normalized growth

COP(N)(=O)SC (configuration not stated)
inactive: S. cerevisiae deletion strains, locus YJR075W, strain HOC1, hits give low values 1.01 | S. cerevisiae deletion strains, locus YKL009W, strain mrt4, hits give low values 1 | S. cerevisiae deletion strains, locus YKL068W, hits give low values 0.999 | S. cerevisiae deletion strains, locus YKL085W, strain MDH1 (second series), hits give low values 1 | S. cerevisiae deletion strains, locus YKL085W, strain MDH1, hits give low values 1 | S. cerevisiae deletion strains, locus YKL160W, strain elf1, hits give low values 0.995 | S. cerevisiae deletion strains, locus YKL190W, strain CNB1, hits give low values 1 | S. cerevisiae deletion strains, locus YKR001C, strain vps1, hits give low values 1.03 | S. cerevisiae deletion strains, locus YKR026C, strain gcn3, hits give low values 0.995 | S. cerevisiae deletion strains, locus YKR091W, strain srl3, hits give low values 1 | S. cerevisiae deletion strains, locus YLL001W, strain dnm1, hits give low values 0.981 | S. cerevisiae deletion strains, locus YLL026W, hits give low values 0.996 | S. cerevisiae deletion strains, locus YLL041C, strain sdh2, hits give low values 1 | S. cerevisiae deletion strains, locus YLR027C, strain aat2, hits give low values 0.999 | S. cerevisiae deletion strains, locus YLR039C, strain RIC1, hits give low values 1.04 | S. cerevisiae deletion strains, locus YLR058C, strain SHM2, hits give low values 1.01 | S. cerevisiae deletion strains, locus YLR102C, strain apc9, hits give low values 1.02 | S. cerevisiae deletion strains, locus YLR113W, strain HOG1, hits give low values 0.963 | S. cerevisiae deletion strains, locus YLR221C, strain rsa3, hits give low values 0.991 | S. cerevisiae deletion strains, locus YLR258W, strain gsy2, hits give low values 1.01 | S. cerevisiae deletion strains, locus YLR262C, strain YPT6 (second series), hits give low values 1.01 | S. cerevisiae deletion strains, locus YLR262C, strain YPT6, hits give low values 1.02 | S. cerevisiae deletion strains, locus YLR268W, strain sec22, hits give low values 1.01 | S. cerevisiae deletion strains, locus YLR320W, strain mms22, hits give low values 1.01 | S. cerevisiae deletion strains, locus YLR330W, strain CHS5, hits give low values 1 | S. cerevisiae deletion strains, locus YLR342W, strain FKS1 (second series), hits give low values 1.03 | S. cerevisiae deletion strains, locus YLR342W, strain FKS1, hits give low values 1.01 | S. cerevisiae deletion strains, locus YLR357W, strain rsc2, hits give low values 1.02 | S. cerevisiae deletion strains, locus YLR370C, strain arc18, hits give low values 1.01 | S. cerevisiae deletion strains, locus YLR371W, strain rom2, hits give low values 1.02 | S. cerevisiae deletion strains, locus YLR384C, strain iki3, hits give low values 1 | S. cerevisiae deletion strains, locus YLR418C, strain cdc73, hits give low values 1.01 | S. cerevisiae deletion strains, locus YML016C, strain PPZ1, hits give low values 0.992 | S. cerevisiae deletion strains, locus YML032C, strain rad52, hits give low values 1.03 | S. cerevisiae deletion strains, locus YML120C, strain ndi1, hits give low values 1 | S. cerevisiae deletion strains, locus YML124C, strain tub3, hits give low values 1.01 | S. cerevisiae deletion strains, locus YMR058W, strain fet3, hits give low values 1.01 | S. cerevisiae deletion strains, locus YMR078C, strain ctf18, hits give low values 1.02 | S. cerevisiae deletion strains, locus YMR125W, strain sto1, hits give low values 1.01 | S. cerevisiae deletion strains, locus YMR129W, hits give low values 0.992 | S. cerevisiae deletion strains, locus YMR205C, strain PFK2, hits give low values 1.02 | S. cerevisiae deletion strains, locus YMR223W, strain ubp8, hits give low values 1.02 | S. cerevisiae deletion strains, locus YMR231W, strain pep5, hits give low values 1.01 | S. cerevisiae deletion strains, locus YMR263W, strain SAP30, hits give low values 0.994 | S. cerevisiae deletion strains, locus YMR307W, strain GAS1, hits give low values 1.02 | S. cerevisiae deletion strains, locus YNL067W, strain RPL9B, hits give low values 0.99 | S. cerevisiae deletion strains, locus YNL071W, strain lat1, hits give low values 1 | S. cerevisiae deletion strains, locus YNL128W, strain TEP1, hits give low values 0.991 | S. cerevisiae deletion strains, locus YNL153C, strain GIM3, hits give low values 0.996 | S. cerevisiae deletion strains, locus YNL183C, strain NPR1, hits give low values 0.985 | S. cerevisiae deletion strains, locus YNL209W, strain ssb2, hits give low values 1 | S. cerevisiae deletion strains, locus YNL233W, strain BNI4, hits give low values 0.992 | S. cerevisiae deletion strains, locus YNL248C, strain rpa49, hits give low values 0.969 | S. cerevisiae deletion strains, locus YNL250W, strain rad50, hits give low values 1.01 | S. cerevisiae deletion strains, locus YNL271C, strain bni1, hits give low values 1.01 | S. cerevisiae deletion strains, locus YNL298W, strain CLA4, hits give low values 1.02 | S. cerevisiae deletion strains, locus YNL307C, strain MCK1, hits give low values 1.03 | S. cerevisiae deletion strains, locus YNL322C, strain KRE1 (second series), hits give low values 1 | S. cerevisiae deletion strains, locus YNL322C, strain KRE1, hits give low values 0.999 | S. cerevisiae deletion strains, locus YNR049C, strain mso1, hits give low values 0.996 | S. cerevisiae deletion strains, locus YNR052C, strain pop2, hits give low values 1.02 | S. cerevisiae deletion strains, locus YOL006C, strain TOP1, hits give low values 1.03 | S. cerevisiae deletion strains, locus YOL012C, strain htz1 0.95 | S. cerevisiae deletion strains, locus YOL147C, strain pex11, hits give low values 1.02 | S. cerevisiae deletion strains, locus YOR001W, strain rrp6, hits give low values 0.979 | S. cerevisiae deletion strains, locus YOR061W, strain CKA2, hits give low values 0.994 | S. cerevisiae deletion strains, locus YOR069W, strain VPS5, hits give low values 1 | S. cerevisiae deletion strains, locus YOR070C, strain gyp1, hits give low values 1.01 | S. cerevisiae deletion strains, locus YOR080W, strain dia2, hits give low values 1 | S. cerevisiae deletion strains, locus YOR083W, strain WHI5, hits give low values 0.999 | S. cerevisiae deletion strains, locus YOR106W, strain vam3, hits give low values 0.993 | S. cerevisiae deletion strains, locus YOR136W, strain idh2, hits give low values 1.01 | S. cerevisiae deletion strains, locus YOR144C, strain elg1, hits give low values 1.01 | S. cerevisiae deletion strains, locus YOR184W, strain ser1, hits give low values 1.03 | S. cerevisiae deletion strains, locus YOR231W, strain MKK1, hits give low values 1.05 | S. cerevisiae deletion strains, locus YOR265W, strain rbl2, hits give low values 1.01 | S. cerevisiae deletion strains, locus YOR270C, strain vph1, hits give low values 0.987 | S. cerevisiae deletion strains, locus YOR290C, strain snf2, hits give low values 1 | S. cerevisiae deletion strains, locus YOR316C, strain cot1, hits give low values 1.01 | S. cerevisiae deletion strains, locus YPL051W, strain arl3, hits give low values 1 | S. cerevisiae deletion strains, locus YPL055C, strain LGE1, hits give low values 0.984 | S. cerevisiae deletion strains, locus YPL078C, strain atp4, hits give low values 0.986 | S. cerevisiae deletion strains, locus YPL106C, strain sse1, hits give low values 1 | S. cerevisiae deletion strains, locus YPL240C, strain hsp82, hits give low values 1 | S. cerevisiae deletion strains, locus YPL241C, strain CIN2, hits give low values 0.994 | S. cerevisiae deletion strains, locus YPL256C, strain CLN2, hits give low values 1.06 | S. cerevisiae deletion strains, locus YPR119W, strain clb2, hits give low values 1.01 | S. cerevisiae deletion strains, locus YPR141C, strain kar3, hits give low values 1.01 | S. cerevisiae deletion strains, locus YPR163C, strain tif3, hits give low values 1.02 | S. cerevisiae deletion strains, locus YPR167C, strain met16, hits give low values 1.01 | S. cerevisiae deletion strains, strain wtn01, hits give low values 1.01 | S. cerevisiae strains, strain wild type, hits give low values 0.996
